# Screens deposited in PubChem by National Center for Advancing Translational Sciences (NCATS).
# MCF10A rereplic = inducers of DNA re-replication in MCF 10A breast cells. 350,000 tested, 2.9% active. Potency, µM (top dose mostly 46.1 µM), without a hit: top-dose activity, positive = re-replication, most hits filed as activators. AID 624296. MCF 10A DNA re-replication, Hoechst nuclear intensity, 48 h; note: % of control where 0% means no effect; nearly all actives have a fitted effect of over 50% in size
# SW480 rereplic = DNA re-replication induction in SW480 cells; SW480 DNA re-replication, Hoechst DNA content imaging, 48 h; Potency, µM (doses to about 46.1 µM), inactives show at the top dose re-replication activation, hits mostly activators; 340,000 tested, 1.8% active; note: % of control where 0% means no effect; nearly all actives have a fitted effect of over 55% in size
#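 Image-based DNA-content assay: after two days of treatment, nuclei were labelled with the DNA dye Hoechst and imaged, and hits were compounds raising the count of nuclei showing high fluorescence intensity.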
# PTAP TSG101 blk = blocks PTAP/TSG101 interaction to inhibit HIV-1 budding. Q99816. Fluorescence polarization, FITC-PTAP peptide / Tsg101 binding. Potency, µM (highest dose often 115 µM), inactives show top-dose activity change, negative = inhibition, hits mostly inhibitors. 340,000 tested, under 10 active. AID 493005; active = well fitted inhibition curve with a large enough effect in the main read-out, with a control signal flat, not every such curve was filed as active; inconclusive = small, poorly fitted or top-dose-only effect, or effect the other way, or a change in a side signal; inactive = no such curve, though single readings can be large or run the other way; note: % of control where 0% means no effect
# Target sequence (Q99816 whole entry, looked up): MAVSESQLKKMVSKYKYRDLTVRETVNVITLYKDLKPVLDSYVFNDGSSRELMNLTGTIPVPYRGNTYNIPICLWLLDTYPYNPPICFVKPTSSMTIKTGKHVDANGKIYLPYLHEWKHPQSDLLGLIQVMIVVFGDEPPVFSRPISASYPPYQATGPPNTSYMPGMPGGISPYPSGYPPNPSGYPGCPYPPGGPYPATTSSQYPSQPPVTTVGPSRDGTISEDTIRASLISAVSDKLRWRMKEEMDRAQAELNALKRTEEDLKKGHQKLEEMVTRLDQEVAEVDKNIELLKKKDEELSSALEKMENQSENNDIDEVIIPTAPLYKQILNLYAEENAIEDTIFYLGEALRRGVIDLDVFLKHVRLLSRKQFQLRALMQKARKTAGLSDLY
#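 Fluorescence polarization binding of Tsg101 binding domain (10 uM final) to FITC-labeled PTAP peptide (50 nM final) in HEPES pH 7.5 buffer with NaCl, Tween 20, EDTA, TCEP. Compounds added before peptide; binding 20 min at RT.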
# KB-V1 cytotox = kills drug-selected multidrug resistant KB-V1 cells; KB-V1 MDR cells viability, CellTiter-Glo, 72 h; Potency, µM (titrated, usually from 46.1 µM), usual class: cytotoxic; 400,000 tested, 3.4% active; note: % is set by controls: 0 for no effect and ±100 for the full control effect; nearly all actives have a fitted effect of over 60% in size
#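 Potencies derive from concentration-effect curves fitted to normalized luminescence (CellTiter-Glo) of KB-V1 cells treated for 72 h at 37 degrees C in phenol-red-free DMEM containing 10% FBS.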
# PINK1 expr mod = modulators of PINK1 expression. PINK1 immunofluorescence, high-content cytometry, 24 h. Potency, µM (doses to about 76.6 µM), inactives show at the highest dose activation (PINK1 increase), most hits filed as activators. 410,000 tested, 0.2% active; active = well fitted activation curve with a large enough effect; inconclusive = small, poorly fitted or top-dose-only effect; cell line not stated here; note: % of control where 0% means no effect; nearly all actives have a fitted effect of over 65% in size
#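 Measures PINK1 amount and localization on or inside mitochondria by immunofluorescence. Stable cells get compounds at 5 concentrations for 24 hours before fixation and staining; CCCP controls included.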
# KB-3-1 tox = kills parental KB-3-1 adenocarcinoma cells | 400,000 tested, 1.4% active | KB-3-1 viability, CellTiter-Glo ATP luminescence, 72 h | Potency, µM (doses to about 46.1 µM), hits mostly cytotoxic; note: % is set by controls: 0 for no effect and ±100 for the full control effect; nearly all actives have a fitted effect of over 60% in size
#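 Cytotoxicity in the drug-sensitive parental line KB-3-1 was scored as loss of CellTiter-Glo luminescence following 72 h incubation with compound. Values come from curve fitting of normalized concentration-response data.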
# Active calls of the source: *; i = inactive; ? = inconclusive; . = not tested or not shown; [ ] = remark or other dose. A selection: hits, their analogues and other compounds. The true share with any hit is near 6.8%. Unless noted, calls come from the whole dose curve; as a rule, active = well fitted curve in the direction sought with a large enough effect; inconclusive = small, poorly fitted or top-dose-only effect, or another doubt; inactive = no such curve, though single readings can be large; an effect the other way counts as inactive or inconclusive. Potency is the fitted concentration of half-maximal effect.
SMILES,MCF10A rereplic,SW480 rereplic,PTAP TSG101 blk,KB-V1 cytotox,PINK1 expr mod,KB-3-1 tox
O=c1cnc2cnc(Oc3ccccc3)nc2n1Cc1cccs1,.,.,.,.,-0.6%,.
Cc1nn(-c2ccccc2)c(C)c1/C=N/NC(=O)c1cc(-c2cccs2)[nH]n1,28.8%,0.651µM*,-3.9%,?,-0.8%,0.517µM*
O=C(Nc1ccccc1)C(Cl)C(=O)c1ccccc1 (stereo not given),?,0.4%,-0.6%,i,0.6%,i
CCOC(=O)c1cc(C)n(CC2CCC(C(=O)Nc3cc(OC)cc(OC)c3)CC2)c1C (stereo not given),.,.,.,.,2.0%,.
COC(=O)c1[nH]c2ccc(C)cc2c1NC(=O)CN1CCCC(C)(C)C1,?,-5.8%[9.22 µM],-12.9%,?,0.1%,20.6µM*
Cc1ccc(NC(=O)c2c(C)cc(C)nc2SCC(=O)Nc2ccc(Br)cc2)cc1,.,.,.,i,0.5%,i
O=C(CCSCc1cnn(-c2ccccc2)c1-n1cccc1)NCc1ccccc1F,.,.,.,.,-0.2%,.
Fc1cccc2sc(Nc3nnc(-c4ccccc4)o3)nc12,23.1µM*,11.5%,-1.0%,i,4.0%,?
O=c1cc(O)c2sc(Nc3ccc(F)cc3)nc2[nH]1,16.4µM*,?,-4.0%,i,19.0%,i
CCOc1ccc(-c2[nH]ncc2-c2ccc(OC)c(OC)c2)c(O)c1,?,2.59µM*,-10.2%,3.66µM*,1.9%[38.3 µM],?
COc1ccccc1-n1cc(C(=O)c2cc(Cl)ccc2O)cc(C#N)c1=O,-2.2%,-5.8%,-1.5%,i,0.4%,i
C=C(C)COc1ccc(-c2nc(N)ncc2-c2ccc(Br)cc2)c(O)c1,23.1µM*,?,1.9%,?,4.6%,20.6µM*
Cn1c(C(=O)N2CCCc3ccccc32)cc2sccc21,-5.8%,0.4%,-4.3%,14.6µM*,1.9%[38.3 µM],?
COc1ccc(-c2oc3ncn4nc(Cc5ccccc5)nc4c3c2-c2ccc(OC)cc2)cc1,4.0%,1.4%,-4.8%,3.66µM*,11.4%,i
COc1cccc(Cn2c(CNS(=O)(=O)c3ccc(C(C)(C)C)cc3)nc3cccnc32)c1,.,.,.,.,2.4%,.
C/C(=N\NC(=O)CSc1nc(C)cc(C)n1)c1cccs1,-5.1%,-2.3%,-8.7%,i,2.9%,i
Cc1ccc(SCc2nc(-c3ccc(C(=O)Nc4cc(C)ccc4C)cc3)oc2C)cc1,.,.,.,.,0.7%,.
COc1ccc(NC(=O)Nc2ccccc2F)cc1,0.2%,-1.3%,-6.5%,18.4µM*,.,?
CC(=O)NC1=NN(C(C)=O)C(C)(c2ccc3ccccc3c2)S1 (stereo not given),-3.6%,-5.6%,-1.1%,i,2.0%,i
COc1cc(OC)c(OC)cc1/C=C1/Cc2ccccc2C1=O,-0.9%,8.7%,?,i,1.1%,i
CC(=O)c1cccc(NC(=O)c2ccc3nc(C(C)C)oc3c2)c1,.,.,.,.,-0.4%,.
O=C(O)CNc1nc(-c2ccccc2)c2cc([N+](=O)[O-])ccc2n1,6.1%,.,-4.1%,i,0.0%,i
Cc1cc(C)nc(N2CCC(C(=O)NC3CCCc4ccccc43)CC2)n1 (stereo not given),4.6%,-5.8%,-3.6%,i,25.4%[38.3 µM],i
COc1ccc(NC(=O)c2ccc(NC(=O)c3cccs3)cc2)cc1,10.0%,11.8%,-2.5%,i,10.9%,i
Cc1cccc(NCc2ccc(O)c3ncccc23)c1,?,?,-7.8%,i,17.3%,23.1µM*
Cc1cc(C)cc(-n2ncc3c2CCCC3NC(=O)c2ccccc2N2CCOCC2)c1 (stereo not given),?,20.6µM*,-5.9%,?,0.3%,?
Cc1sc(NC(=O)/C=C/c2ccc3c(c2)OCO3)nc1-c1ccccc1,?,6.2%,-0.5%,2.91µM*,4.1%,1.3µM*
